In PubChem BioAssay AID1210 (NMMLSC, 2008) one finds inhibition data, which are given here for 42 compounds.

The target of this experiment is Estrogen receptor beta (Homo sapiens) (UniProt Q92731). Put plainly: ERbeta ligand binders by competition, primary screen, cell-based, Cos7 ERbeta-GFP, flow cytometry (AID 1210).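 Also: 0% = DMSO vehicle wells and 100% = complete loss of labeled estradiol signal.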 Conditions: fluorescent estrogen binding, stronger effect = higher value. (In general: In flow cytometry, cells or beads pass a laser one at a time.)
Estrogen receptor beta (Homo sapiens), sequence (Q92731 whole entry, looked up): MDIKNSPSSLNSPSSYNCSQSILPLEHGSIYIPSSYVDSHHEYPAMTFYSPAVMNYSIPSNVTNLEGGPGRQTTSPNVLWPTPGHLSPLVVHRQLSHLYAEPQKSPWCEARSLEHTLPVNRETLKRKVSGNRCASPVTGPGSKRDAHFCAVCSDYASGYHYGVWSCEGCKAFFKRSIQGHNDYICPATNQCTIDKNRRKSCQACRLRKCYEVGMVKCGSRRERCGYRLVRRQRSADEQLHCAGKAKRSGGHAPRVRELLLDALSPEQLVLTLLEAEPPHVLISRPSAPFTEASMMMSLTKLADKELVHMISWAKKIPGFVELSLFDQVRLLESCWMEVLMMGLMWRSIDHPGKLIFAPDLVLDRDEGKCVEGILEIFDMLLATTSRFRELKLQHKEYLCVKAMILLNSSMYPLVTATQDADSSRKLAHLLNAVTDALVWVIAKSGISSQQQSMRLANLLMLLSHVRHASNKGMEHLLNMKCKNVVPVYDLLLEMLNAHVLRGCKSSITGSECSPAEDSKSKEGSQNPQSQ
Where [1] appears, read: ligand binding inhibition, at 0.1 µM.

Molecules are shown by their SMILES. Activity calls are given as the source filed them.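 The calls were made as follows: active = blocks over 70% of labeled estradiol binding at 10 µM, or over a set limit at 100 nM; inactive = the rest.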

For orientation: inhibition means the change of the read-out against control, counted positive when it falls.

As for `N=c1c(C(=O)NCc2ccc(F)cc2)cc2c(=O)n3ccccc3nc2n1Cc1cccnc1`, the inhibition (at 10 µM) was 30% (inactive) and the inhibition under setting [1] is 34%.

Consider `O=C(O)C1Nc2c(O)cc(Cl)c([N+](=O)[O-])c2C2C=CCC12` (centres undefined), for which the inhibition is 31% (inactive) (at 10 µM) and 18% under setting [1].

Consider `Cc1ccc(-c2csc(NC(=O)c3ccno3)n2)cc1`, for which the inhibition is 40% (inactive) (at 10 µM) and 28% under setting [1].

`Cc1ccc(C)c(SCC(=O)OCC(=O)c2ccco2)c1`: the inhibition was 50% (inactive) (at 10 µM) and 57% under setting [1].

`NC(=O)c1c(NC(=O)c2cccs2)sc2c1CCCCCC2`: the inhibition is 54% (inactive) (at 10 µM) and 42% under setting [1].

Turning to `COc1cccc(NS(=O)(=O)c2ccc3c(c2)C2C=CCC2C(c2ccc(C(=O)O)cc2)N3)c1` (centres undefined), the inhibition runs as follows: (at 10 µM) 0% (inactive); under setting [1], 9%.

Take `COc1ccc(/C=N/NC(=O)c2nc(-c3ccccc3)n(-c3ccccc3)n2)c(O)c1`: the inhibition is, setting by setting: (at 10 µM) 45% (inactive); under setting [1], 33%.

Take `COc1cc(CCC(=O)OCC(=O)Nc2ncc(Cl)cc2Cl)cc(OC)c1OC`: the inhibition is 52% (inactive) (at 10 µM) and 8% under setting [1].

Turning to `CCc1ccc(Nc2cc(C(=O)NCCCN3CCOCC3)c3ccccc3n2)cc1`, the inhibition by setting is: (at 10 µM) 38% (inactive); under setting [1], 12%.

Take `COc1cccc(C(=O)NC2CCN(C(=O)N3c4ccccc4Sc4ccccc43)CC2)c1`: the inhibition (at 10 µM) is 43% (inactive) and the inhibition under setting [1] was determined as 17%.

With `c1coc(-c2nn3c(-c4ccco4)nnc3s2)c1`, the inhibition is 37% (inactive) (at 10 µM) and 28% under setting [1].

With `COc1ccc(C2Nc3ccccc3C(=O)N2c2ccccc2)cc1Cn1cc([N+](=O)[O-])cn1` (centres undefined), the inhibition reads like this: (at 10 µM) 26% (inactive); under setting [1], 45%.

`COc1ccc2[nH]c3c(c2c1)CCn1c-3nc2ccccc2c1=O`: the inhibition by setting is: (at 10 µM) 16% (inactive); under setting [1], 36%.

Regarding `C/C(N)=C(/C#N)C(=O)CSc1nnc(-c2ccc(OC(F)F)cc2)o1`, the inhibition (at 10 µM) was 37% (inactive) and the inhibition under setting [1] turned out to be 23%.

As to `CC1CCc2c(sc(NC(=O)c3ccc(Cn4cc([N+](=O)[O-])cn4)o3)c2C#N)C1` (centres undefined), the inhibition by setting is: (at 10 µM) 19% (inactive); under setting [1], 58%.

In the case of `O=C(c1cc2c(s1)CCC2)N1CCN(c2ccccc2)CC1`, the inhibition runs as follows: (at 10 µM) 52% (inactive); under setting [1], 7%.

In the case of `Clc1ccc2c(c1)[C@H]1OCC[C@H]1[C@@H](c1ccco1)N2`, the inhibition is, setting by setting: (at 10 µM) 0% (inactive); under setting [1], 4%.

Regarding `O=c1c(OC2OC(CO)C(O)C(O)C2O)c(-c2ccc(O)c(O)c2)oc2cc(O)cc(O)c12` (centres undefined), the inhibition is 36% (inactive) (at 10 µM) and 46% under setting [1].

As for `COc1ccc(N2Cc3cccc(C(=O)N4CCN(C(=O)c5ccco5)CC4)c3C2=O)cc1`, the inhibition is, setting by setting: (at 10 µM) 29% (inactive); under setting [1], 27%.

Turning to `O=C1OC(c2ccc(O)cc2)(c2ccc(O)cc2)c2ccccc21`, the inhibition (at 10 µM) is 51% (inactive) and the inhibition under setting [1] turned out to be 11%.

As for `Cc1cc(C2(c3ccc(O)c(C)c3)OC(=O)c3ccccc32)ccc1O`, the inhibition was 73% (active) (at 10 µM) and 29% under setting [1].

Take `COc1ccc(-c2ccc(-c3noc(-c4cccs4)n3)c(OC)n2)cc1`: the inhibition reads like this: (at 10 µM) 63% (inactive); under setting [1], 20%.

Consider `COc1cccc(-n2nnnc2SCC(=O)Nc2ccc(C(C)=O)cc2)c1`, for which the inhibition is 61% (inactive) (at 10 µM) and 51% under setting [1].

Regarding `Cc1ccc(S(=O)(=O)Cc2ccc(C(=O)O)o2)cc1`, the inhibition was 54% (inactive) (at 10 µM) and 27% under setting [1].

Regarding `O=C(Oc1ccc(-c2cnc3ccccc3n2)cc1)c1ccc(Br)o1`, the inhibition (at 10 µM) is 72% (active) and the inhibition under setting [1] was determined as 29%.

Consider `O=C(c1cc2ncc(Br)cn2n1)N1CCN(C(=O)c2ccco2)CC1`, for which the inhibition was 62% (active) (at 10 µM) and 67% under setting [1].

For the compound `O=[N+]([O-])c1ccc(Cl)c2c1C1C=CCC1C(c1ccccn1)N2` (centres undefined), the inhibition (at 10 µM) is 0% (inactive) and the inhibition under setting [1] is 19%.

Consider `CC1(C)CC(=O)C2=C(C1)OC(c1ccc(O)cc1)C(C#N)=C2N` (centres undefined), for which the inhibition is 47% (inactive) (at 10 µM) and 49% under setting [1].

For the compound `CC(=O)N1c2ccc3ccccc3c2C2C=CCC2C1c1ccc(Br)cc1` (centres undefined), the inhibition is 8% (inactive) (at 10 µM) and 3% under setting [1].

Regarding `O=C(CSc1nc2scc(-c3ccco3)c2c(=O)n1-c1ccccc1)NCC1CCCO1` (centres undefined), the inhibition runs as follows: (at 10 µM) 55% (inactive); under setting [1], 50%.

Consider `Nc1ncnc2c1ncn2C1CCC(CO)C(O)C1` (centres undefined), for which the inhibition (at 10 µM) is 48% (active) and the inhibition under setting [1] was found to be 69%.

In the case of `CCc1cccc2c(C(=O)Cn3nnc(-c4ccc(OC)c(OC)c4)n3)c[nH]c12`, the inhibition was 53% (inactive) (at 10 µM) and 52% under setting [1].

For `CC(=O)c1ccc2c(c1)C1C=CCC1C(c1ccc(S(=O)(=O)N3CCOCC3)cc1)N2` (centres undefined), the inhibition was 78% (active) (at 10 µM) and 17% under setting [1].

For the compound `Cc1ccc(Cc2cncc(O)c2)cc1S(=O)(=O)O`, the inhibition was 0% (inactive) (at 10 µM) and 13% under setting [1].

On to `O=c1oc2ccccc2n1CCn1c2ccccc2c2nc3ccccc3nc21`, for which the inhibition (at 10 µM) was 70% (inactive) and the inhibition under setting [1] is 18%.

As for `CCCCNS(=O)(=O)c1ccc(NC(=O)C(Sc2ccccc2)c2ccccc2)cc1` (centres undefined), the inhibition is, setting by setting: (at 10 µM) 41% (inactive); under setting [1], 14%.

`CC(C)CN(C(=O)COC(=O)c1cc2c(s1)CCC2)C1CCS(=O)(=O)C1` (centres undefined): the inhibition (at 10 µM) is 25% (inactive) and the inhibition under setting [1] is 28%.

With `CN1CCC(=NNC(=O)c2cn(-c3ccccc3)nc2-c2ccccc2)CC1`, the inhibition was 32% (inactive) (at 10 µM) and 6% under setting [1].

Turning to `CCn1nnc(NC(=O)CSc2ccc(Cl)cc2)n1`, the inhibition (at 10 µM) is 13% (active) and the inhibition under setting [1] was determined as 68%.

Turning to `Nc1ccc2nc3n(c(=O)c2c1)CCC3`, the inhibition is, setting by setting: (at 10 µM) 49% (inactive); under setting [1], 9%.

Regarding `CCn1c(=NC(=O)c2ccc(N3C(=O)CCC3=O)cc2)sc2c(OC)ccc(OC)c21`, the inhibition reads like this: (at 10 µM) 64% (inactive); under setting [1], 57%.

Take `Cc1ccc(-c2cc(C(=O)NCc3ccco3)c3ccccc3n2)o1`: the inhibition by setting is: (at 10 µM) 36% (inactive); under setting [1], 47%.
